Reference: PubChem BioAssay (NCI)
About 79,000 compounds went through this panel and 15% of them were active in at least one assay; those are over-represented in the sample as a whole. The source made the active and inactive calls. No stated cut-off is given here; in the data, active means growth inhibition above about 70%; inactive means the rest.

Key:
[1] = NCI Yeast Anticancer Drug Screen. Data for the rad50 strain (AID 155);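 further: 0% = growth of vehicle-only cultures of the same strain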; conditions: S. cerevisiae rad50 strain growth inhibition; at 50.0 µM; active compounds read high
In short: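 Readout: growth inhibition relative to vehicle-treated cultures. Compound exposure was carried out in a genetically defined yeast strain deficient in DNA damage repair.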

[2] = NCI Yeast Anticancer Drug Screen. Data for the mec2-1 strain (AID 157); conditions: S. cerevisiae mec2-1 strain, at 50.0 µM, active compounds read high
In short: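 Strain: mec2-1 (DNA repair/cell cycle alteration). Compound exposure, then growth measured; inhibition expressed relative to vehicle.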

[3] = NCI Yeast Anticancer Drug Screen. Data for the sgs1 mgt1 strain (AID 161);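 further: 0% = growth of cultures given vehicle only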; conditions: S. cerevisiae sgs1 mgt1 strain, at 50.0 µM, active compounds read high
In short: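 Mutant yeast exposed to compound; growth scored against vehicle-only wells.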

[4] = NCI Yeast Anticancer Drug Screen. Data for the cln2 rad14 strain (AID 165);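 further: 0% = growth equal to vehicle treated cultures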; conditions: S. cerevisiae cln2 rad14 strain, at 50.0 µM, active compounds read high
In short: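 Compounds are applied to the cln2 rad14 yeast strain, and growth is then compared with that of vehicle-treated cultures to give inhibition.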

[5] = NCI Yeast Anticancer Drug Screen. Data for the bub3 strain (AID 167); conditions: S. cerevisiae bub3 mutant strain, at 50.0 µM, active compounds read high
In short: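 Readout: yeast growth inhibition, expressed relative to vehicle-only wells. The test organism is a mutant strain from a panel with lesions in DNA repair or checkpoint genes.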

[6] = NCI Yeast Anticancer Drug Screen. Data for the mlh1 rad18 strain (AID 175); conditions: S. cerevisiae mlh1 rad18 strain growth inhibition; at 50.0 µM; active compounds read high
In short: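 Read-out is yeast growth inhibition, calculated against vehicle-only controls. The compound was applied to a strain engineered with DNA damage repair alterations.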

Measured: growth inhibition

c1ccc2c(CN3CCCCC3)cccc2c1
inactive: [1] -6.1% | [2] -19.1% | [3] -4.05% | [4] 5.5% | [5] -15.2%

C1=C\CCCC/C=C/CC/1
inactive: [1] 1.2% | [2] -4.75% | [3] -13.1% | [4] 5.3% | [5] 0.75%

C/C(=C/C=C(c1ccccc1)c1ccccc1)C1CCC2C3CCC4CC5CCC4(C)C3(O5)C(=O)CC12C (stereo unspecified)
inactive: [2] 60.6%
active: [1] 89.6% | [3] 73% | [4] 83% | [5] 93.3%

O=C(O)CN1CCCCC1
inactive: [1] -5.65% | [2] 5.5% | [3] -3.8% | [4] -27.1% | [5] -4.1%

COc1ccc(N2C(=O)C(=O)N(C)C2=O)c2ccccc12
inactive: [1] -15.1% | [2] -26.7% | [3] -2% | [4] 6.1% | [5] 2.85%

COc1ccc(C(O)c2cc(C(F)(F)F)cc(C(F)(F)F)c2)cc1OC (stereo unspecified)
inactive: [1] 9.2% | [2] -11.6% | [3] 11.2% | [4] 8.2% | [5] 22.9%

N#CC(C#N)=C1C=CC=CC=C1
inactive: [1] 14.2% | [2] 5% | [3] 0.85% | [4] -11.4% | [5] 8.75%

Cc1cccc(C(=O)N(C)C(c2ccco2)P(=O)(c2ccccc2)c2ccccc2)c1 (stereo unspecified)
inactive: [1] 19.9% | [2] -16.4% | [3] 68.2% | [4] 27.1% | [5] 33.1%

c1ccc2c(OCCSCCCCCCCCCCSCCOc3cccc4ccccc34)cccc2c1
inactive: [1] 18.9% | [2] -5.55% | [3] -2.25% | [4] 7.75% | [5] -3.6%

NC(=O)N/N=C/c1ccc2c(c1)OCO2
inactive: [1] 20.1% | [2] -7.9% | [3] 0% | [4] 8.45% | [5] -0.15%

CC[C@@]1(C)CCC2c3ccc(O)cc3CC[C@H]2C1C (stereo partly specified)
inactive: [1] -2.1% | [2] -9.1% | [3] 21.4% | [4] 42.6% | [5] -8.75%

O=C(CNc1ccc2c(=S)c3ccccc3[nH]c2c1)Nc1ccccc1-c1ccccc1NC(=O)CNc1ccc2c(=S)c3ccccc3[nH]c2c1
active: [1] 88.6% | [2] 92.5% | [3] 92.1% | [4] 90.8% | [5] 90.7%

CC(=O)OCc1ccc(C)cc1
inactive: [1] -9.05% | [2] 6.6% | [3] -12.7% | [4] -32.8% | [5] -14.9%

C/C(CC(O)(C(F)(F)F)C(F)(F)F)=N\O
inactive: [1] -29.8% | [2] -51.2% | [3] -20.4% | [4] -15.9% | [5] -19.5%

Cc1cc(=O)[nH]c(NNC(C#N)c2ccc([N+](=O)[O-])cc2)n1 (stereo unspecified)
inactive: [1] -18.5% | [2] 0.35% | [3] -36.1% | [4] -8.8% | [5] -30.6%

N#CC(=C1CCN(Cc2ccccc2)CC1)c1ccccc1
inactive: [1] 37.2% | [2] 12.7% | [3] 44.8% | [4] 47.6% | [5] 63.5%

CN(C)Cc1c(-c2ccccc2)c(-c2ccccc2)c2ccccn12
inactive: [1] -7.15% | [2] -21.8% | [3] 14.1% | [4] 2.8% | [5] 0.75%

N#C/C(=C\c1c(Cl)cccc1Cl)c1nc(-c2ccc(Cl)cc2)cs1
inactive: [1] -32.4% | [2] -40.6% | [3] -25.5% | [4] -23.6% | [5] -17.4%

Brc1ccccc1C(Nc1nncs1)Nc1nncs1
inactive: [1] 6.6% | [2] -4.35% | [3] -10.7% | [4] -3.1% | [5] -0.25%

C[N+]1(C)CCCC(O)(C(=O)c2ccccc2)C1 (stereo unspecified)
inactive: [1] -5.2% | [2] -10.3% | [3] -14.3% | [4] 6.6% | [5] -2.4%

CCC(=O)NC(Nc1cccc(F)c1C)(C(F)(F)F)C(F)(F)F
inactive: [1] -22.4% | [2] 23.4% | [3] -37.4% | [4] 14.7% | [5] 7.25%

Cn1c([N+](=O)[O-])cnc1COc1ccc(OCc2ncc([N+](=O)[O-])n2C)cc1
inactive: [1] 4.45% | [2] -20.1% | [3] -0.55% | [4] 27.6% | [5] 0.4%

O=C(CCCn1cnc([N+](=O)[O-])n1)NCCCn1ccnc1[N+](=O)[O-]
inactive: [1] -26.2% | [2] -19.7% | [3] -26.1% | [4] -3.45% | [5] -34.8%

COC(=O)/C(C)=C1\C=C(C)CC(C)(C)C1
inactive: [1] -4.3% | [2] -25.1% | [3] -10.6% | [4] 1% | [5] -23.9%

CCCC1(C)OCC(C)(C)CO1
inactive: [1] -1.05% | [2] 2.45% | [3] -13.3% | [4] -28.8% | [5] 3.85%

COc1cc(C2c3cc4c(c(OC(=O)c5ccccn5)c3CC3COC(=O)C32)OCO4)cc(OC)c1OC (stereo unspecified)
inactive: [1] 8.1% | [2] 10.1% | [3] 11.6% | [4] -9.5% | [5] 13%

CCCCCCCCCCCC[N+]1(C)CCS(=O)CC1 (stereo unspecified)
active: [1] 84.7% | [2] 84.3% | [3] 80% | [4] 70.7%
inactive: [5] 63.4%

Cc1nc(Nc2ccccc2)sc1C(=O)CC(=O)C(=O)NC12CC3CC(CC(C3)C1)C2
inactive: [1] 1.3% | [2] 8.95% | [3] 8.8% | [4] -13.1% | [5] 4.4%

Cc1ccc2nc(NS(=O)(=O)c3cc(C)c(Cl)cc3S)[nH]c2c1
inactive: [1] 9.35% | [2] 4.35% | [3] 9.1% | [4] 8.25% | [5] 16.4%

COc1cc(C2=C3C(=O)OCC3Cc3ccccc32)ccc1OCc1ccccc1 (stereo unspecified)
inactive: [1] 18.9% | [2] -0.5% | [3] 7.5% | [4] 5.55% | [5] 11.1%

Clc1ccc2nsnc2c1
inactive: [1] 14.2% | [2] -12.8% | [3] 24.9% | [4] 16.8% | [5] 18.9%

COC(=O)c1nc(N)[nH]c(=O)c1-c1ccc(Cl)cc1
inactive: [1] -9.5% | [2] -21.9% | [3] -10.9% | [4] 14.8% | [5] -12.7%

CC(=O)CC(=O)CC(C)C.CC(=O)CC(=O)CC(C)C.[Cu]
inactive: [1] 17.2% | [2] 17.5% | [3] 6.25% | [4] -16.1% | [5] -3.2%

CCc1ccccc1OCc1ccccc1
inactive: [1] 18.4% | [2] 11.8% | [3] 14.2% | [4] 6.9% | [5] 1%

CCC(Nc1nncs1)Nc1nncs1
inactive: [1] -21.9% | [2] 22.6% | [3] 2.2% | [4] -20.9% | [5] 2.95%

Cc1cn(C2CCN(CC3COC(C)(C)O3)O2)c(=O)[nH]c1=O (stereo unspecified)
inactive: [1] -13.5% | [2] -11.9% | [3] -26.3% | [4] -24.9% | [5] -5.35%

CC1OCOC1C1OCOCC1OC(=O)c1ccccc1 (stereo unspecified)
inactive: [1] -5.6% | [2] -5.5% | [3] -15.2% | [4] -14.8% | [5] 25.2%

CCOC(=O)C1=CC(C)(C(=O)OCC)Nc2c(nc(SC)[nH]c2=O)N1 (stereo unspecified)
inactive: [1] -30.9% | [2] -24.7% | [3] -14.7% | [4] 9.05% | [5] -11.8%

CC(C)(C)C1COC(c2ccccc2)(c2ccccc2)C1 (stereo unspecified)
inactive: [1] -24.6% | [2] -1.55% | [3] 8.7% | [4] -26.5% | [5] -2.4%

NC(=O)C(=O)N/N=C(\CC1(O)C(=O)Nc2ccccc21)c1ccc2ccccc2c1 (stereo unspecified)
inactive: [1] 17.4% | [2] 16.5% | [3] 7.5% | [4] 48.5% | [5] 35%

CCCNc1cc2c(cc1Br)-c1ccccc1C2=O
inactive: [1] -18.8% | [2] -3% | [3] -10.2% | [4] -16.1% | [5] 19.1% | [6] -0.65%

Cc1ccc(CO)cc1
inactive: [1] 13.9% | [2] -6.7% | [3] 21.9% | [4] -5.6% | [5] -2.05% | [6] 21.7%

Cc1cc(C2(c3cc(C)c(O)c4ncccc34)OC(=O)c3ccccc32)c2cccnc2c1O
active: [1] 84.6% | [2] 85.5% | [6] 87.5%
inactive: [3] 50.6% | [4] 44% | [5] 66%

CCCCNC(=O)CC(C)C(=O)O (stereo unspecified)
inactive: [1] 2.8% | [2] -1.35% | [3] -6.1% | [4] -20.8% | [5] -1.55% | [6] 6.1%

Nc1c(Br)cc(Br)c2c1CCC2
inactive: [1] 10.6% | [2] 5.9% | [3] 10.6% | [4] 1.4% | [5] 8.8% | [6] 15.8%

OC1C2CCC(C2)C1CN1CCOCC1 (stereo unspecified)
inactive: [1] -6% | [2] -3.35% | [3] -8.1% | [4] 1.85% | [5] 4.95% | [6] 1.7%
